The results in this text go back to the OligoGym collection.
Further: reference of the scale not given here.

The target in one assay is SRCRB4D. Description: pooled miR-30 sensor sort-seq; sequence = guide strand. The settings on record: shRNA.
As to TGCTCTACTGGTTAACATCTTC, the sensor-assay potency score (higher = more potent) was -0.561.
Take TTCGCAGTGCACGTTGTCCAGC: the sensor-assay potency score (higher = more potent) is -0.781.
The same measure, in the same setting: as for TAACATCTTCCTTGTTGGGGGC, the figure is -0.0485.
On the same count and under the same terms, as for TTGTCCAGCAGGATGTGTCCGG, the figure is -0.554; as for TTGACCAGACGTAGATGCCCGT, -0.902; as for TTCATCACACAGGACAGCCACA, -1.36.
Still for that read-out and setting: the result for TACACGTCCCTCGCATCGGTGG reads -1.14; that for TCGTAGGAGGTGCTCTACTGGT, -1.24.
As for TTTTCCATTCGGCAGTGTCGTA, the sensor-assay potency score (higher = more potent) is -1.69.
On the same count and under the same terms, the result for TTAACATCTTCCTTGTTGGGGG reads 0.296; that for TTGGCGTCCACCACGTCCCAGT, -1.07.
For TCTACTGGTTAACATCTTCCTT, the sensor-assay potency score (higher = more potent) was -0.575.

For the next assay, the target named is SRC. Described as above. The following applies: shRNA.
The sequence TCTGTGTTGTTGACAATCTGGA had a sensor-assay potency score (higher = more potent) of 0.0722.
Still for that read-out and setting: the result for TGAAACCACAGCATACAACTGC reads 0.358.
On the same count and under the same terms, the result for TTGAAGGACAGGTCTGTCTCCG reads 0.367; that for TAGACTCATAGTCATAGAGGGC, -1.02; that for TTTCGTGGTCTCACTTTCTCGC, 0.127.
